Most compounds without a hit are left out; they make up all but 5.1% or so of the library.
JMJD2E inh – inhibitors of human JMJD2E histone demethylase; B2RXH2; hit rate 1.6% among 230,000; Potency, µM (series often up to 57.1 µM), actives largely listed as inhibitors; JMJD2E catalytic domain, FDH-coupled NADH fluorescence (FDH is formaldehyde dehydrogenase); AID 2147; active means well fitted inhibition curve with a large enough effect, not every such curve was filed as active; inconclusive means small, poorly fitted or top-dose-only effect, or another doubt; inactive means no such curve, though single readings can be large or run the other way; further: nearly all actives have a fitted effect of over 50% in size
Target sequence (B2RXH2 1-337 limits assumed): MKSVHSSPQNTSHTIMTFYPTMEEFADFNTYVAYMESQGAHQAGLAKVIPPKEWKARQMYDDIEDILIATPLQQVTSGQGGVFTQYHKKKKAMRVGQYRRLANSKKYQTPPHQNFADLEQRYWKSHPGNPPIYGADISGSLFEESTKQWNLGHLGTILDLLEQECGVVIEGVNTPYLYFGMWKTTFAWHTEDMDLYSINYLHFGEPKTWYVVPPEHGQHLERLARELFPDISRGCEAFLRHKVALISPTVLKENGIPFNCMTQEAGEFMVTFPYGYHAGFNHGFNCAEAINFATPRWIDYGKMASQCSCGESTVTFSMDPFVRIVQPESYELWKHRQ
Tau fibril ThT – blocks human tau fibril formation measured by thioflavin T; recombinant tau K18 P301L, heparin-induced fibrillization, ThT fluorescence; Potency, µM (top dose mostly 57.4 µM), most hits filed as inhibitors; hit rate 2.1% among 270,000; further: nearly all actives have a fitted effect of over 55% in size
Target sequence (P10636 561-689 P618L limits assumed): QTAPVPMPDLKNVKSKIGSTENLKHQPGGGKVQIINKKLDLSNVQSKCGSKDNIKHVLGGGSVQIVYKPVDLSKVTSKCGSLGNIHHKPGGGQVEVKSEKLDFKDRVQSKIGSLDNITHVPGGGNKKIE
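Recombinant human tau K18 fragment […] carrying P301L, 15 uM unlabeled plus 0.24 uM Alexa 594-labeled, was fibrillized with 20 uM heparin in 100 mM sodium acetate pH 7 for 6 hr at 37 C; 30 uM ThT fluorescence read after 1 hr.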
Tau fluor counter – counter-screen for tau fibril formation inhibitors; tau K18 P301L Alexa594 fluorescence, heparin fibrillization; Potency, µM (top dose mostly 57.7 µM); hit rate 0.93% among 280,000; further: nearly all actives have a fitted effect of over 55% in size
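Human tau K18 P301L (15 uM unlabeled, 0.24 uM Alexa 594-labeled) in 100 mM sodium acetate pH 7 with 20 uM heparin, 6 hr at 37 C. ThT 30 uM added, 1 hr ambient; Alexa 594 FP and total fluorescence read at 555/632 nm.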
PNC assembly inh – perinucleolar compartment assembly inhibition. PC3M PTB-GFP, PNC prevalence imaging, 16 h; hits give low values. activity change (PNC), negative = inhibition, % at 10 µM. hit rate 3.1% among 140,000. AID 2417;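 active means readout at or below -70, meaning at least 70% loss of cells showing the perinucleolar compartment, a nuclear body marking cancer cells; inconclusive means readout between -30 and a set limit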
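Compounds are pinned in duplicate onto adhered PC3M cells stably expressing GFP-tagged PTB and incubated 16 h at 37 C. Cells are then fixed, nuclei stained with Hoechst, and PNC-positive cells counted.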
Tau FP inhib – inhibitors of human tau fibril formation; K18 P301L tau heparin fibrillization, Alexa594 FP, 6 h; Potency, µM (titrated, usually from 57.7 µM), actives largely listed as inhibitors; hit rate 0.39% among 280,000; further: nearly all actives have a fitted effect of over 55% in size
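Recombinant K18 P301L […], labeled with Alexa 594 at 0.24 uM over 15 uM unlabeled; heparin inducer 20 uM final; 37 C, 6 hr; FP endpoint.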
NPSR antagonist – antagonists of human neuropeptide S receptor cAMP signaling. Q6W5P4. CHO-NPSR cells, cAMP TR-FRET, antagonist mode. Potency, µM (titrated, usually from 38.3 µM), actives largely listed as inhibitors. hit rate 1% among 220,000. AID 1461; further: nearly all actives have a fitted effect of over 50% in size
Each line names hits and unclear results; the compound was inactive in the other large screens; [ ] = dose if it differs, or a comment. Unless noted, the call rests on the fitted dose curve; in most records, active means well fitted curve in the direction sought with a large enough effect; inconclusive means small, poorly fitted or top-dose-only effect, or another doubt; inactive means no such curve, though single readings can be large; an effect the other way counts as inactive or inconclusive.

CCc1ccc(NCc2cc3cc4c(cc3n(CC(=O)Nc3ccccc3C)c2=O)OCCO4)cc1	Tau fluor counter inconclusive (no result: JMJD2E inh, PNC assembly inh, NPSR antagonist)
CCOC(=O)c1cc(S(=O)(=O)N2CCN(c3ccccc3OC)CC2)[nH]n1	none (no result: JMJD2E inh, PNC assembly inh, NPSR antagonist)
COc1ccc(Nc2nc(-c3cccs3)cs2)c(OC)c1	JMJD2E inh inconclusive, Tau fibril ThT 11µM, Tau fluor counter 16µM[quencher]
Cc1cc(C)c(C(CC(=O)c2cccs2)C(C#N)C#N)c(C)c1 (stereo not given)	Tau fibril ThT 25µM, PNC assembly inh inconclusive
CNC(=S)N=Nc1c(O)[nH]c2ccc(C(C)C)cc12	Tau fibril ThT 16µM, Tau fluor counter inconclusive
CCOC(=O)c1cccc(NC(=O)CCc2c(C)nc3c4cccnc4nn3c2C)c1	none (no result: JMJD2E inh, PNC assembly inh, NPSR antagonist)
CCCCCCN1C2=NCCN2c2ccccc21	PNC assembly inh -107
CCOC(=O)C1(C)/C(=N/Nc2ccccc2Cl)C(=O)C(=O)N1c1ccccc1 (stereo not given)	Tau fibril ThT 14µM
O=[N+]([O-])c1ccc(N/N=C/c2cccc(O)c2O)c(S(=O)(=O)N2CCOCC2)c1	JMJD2E inh 14µM, Tau fibril ThT inconclusive, Tau fluor counter inconclusive (no result: PNC assembly inh)
COc1ccc(Nc2nc(-c3cccs3)cs2)cc1	Tau fibril ThT inconclusive, Tau fluor counter inconclusive
COc1ccc(OC)c(N=c2oc3cc(O)ccc3cc2C(N)=O)c1	JMJD2E inh inconclusive, Tau fibril ThT 31.6µM, Tau fluor counter inconclusive, Tau FP inhib inconclusive, NPSR antagonist inconclusive
CCN(CC)c1ccc2cc(-c3nnc(-c4ccncc4)o3)c(=O)oc2c1	JMJD2E inh inconclusive, Tau fibril ThT inconclusive, PNC assembly inh -119
O=C(CN1CCCC(O)C1)N1c2ccccc2Sc2ccc(C(F)(F)F)cc21 (stereo not given)	none
C=CCc1cccc(C2NC(C(=O)O)CCC2C)c1 (stereo not given)	none (no result: JMJD2E inh, PNC assembly inh, NPSR antagonist)
Cc1cc2oc(C(=O)N(Cc3ccccc3F)C3CCS(=O)(=O)C3)c(C)c2cc1Cl (stereo not given)	none (no result: JMJD2E inh, PNC assembly inh, NPSR antagonist)
Cc1ccc(-c2nn(CC(=O)NCc3ccco3)c(=O)c3ccccc23)cc1	PNC assembly inh -111
Cc1ccc(-n2c(SCc3nc(-c4ccccc4C)no3)nnc2-c2ccncc2)cc1C	Tau fibril ThT inconclusive (no result: JMJD2E inh, PNC assembly inh, NPSR antagonist)
COc1ccc(-c2nc3ccc(C)cn3c2Nc2ccc3c(c2)OCO3)cc1	Tau fibril ThT inconclusive, Tau fluor counter inconclusive (no result: JMJD2E inh, PNC assembly inh, NPSR antagonist)
COC(=O)c1cnn2c(C)c(Cc3c(C)cc(C)cc3C)c(C)nc12	Tau fibril ThT inconclusive (no result: JMJD2E inh, PNC assembly inh, NPSR antagonist)
COc1cccc(CNC(=O)CN(C)S(=O)(=O)c2ccc3[nH]c4c(c3c2)CCCC4)c1	Tau fluor counter inconclusive, Tau FP inhib inconclusive (no result: JMJD2E inh, PNC assembly inh, NPSR antagonist)
Cc1ccccc1Nc1nc(-c2sc(NC(=O)c3ccc([N+](=O)[O-])cc3)nc2C)cs1	Tau fibril ThT 4µM, Tau fluor counter 10µM[quencher]
CC1CCC/C(=N/NC(=O)c2ccccc2-n2cccc2)C1 (stereo not given)	PNC assembly inh -109
Cc1ccc(Cl)cc1N1CCN(C(=O)C2CCN(c3nnc(-n4cccc4)s3)CC2)CC1	Tau fibril ThT inconclusive, PNC assembly inh inconclusive
Cc1ccccc1OCC(=O)Nc1ccc(OCc2cc(=O)n3ccsc3n2)cc1	Tau fibril ThT inconclusive (no result: JMJD2E inh, PNC assembly inh, NPSR antagonist)
O=C(Nc1ccc(C(=O)N2CCCCC2)cc1)c1nsc2ccccc12	Tau fibril ThT inconclusive (no result: JMJD2E inh, PNC assembly inh, NPSR antagonist)
CCCc1nc2ccccc2c2nc(N)nn12	JMJD2E inh inconclusive
Oc1ccc(NC(=S)N=Nc2c(O)[nH]c3ccc(Br)cc23)cc1	Tau fibril ThT 5µM, Tau fluor counter 16µM[quencher], NPSR antagonist inconclusive (no result: PNC assembly inh)
COc1ccc(-c2nnn(CC(=O)N(CCCN3CCOCC3)C(C(=O)NC3CCCC3)c3ccc(C)o3)n2)cc1 (stereo not given)	NPSR antagonist 10µM (no result: PNC assembly inh)
OCCCNC(=S)Nc1ccc2nc(-c3ccccn3)c(-c3ccccn3)nc2c1	JMJD2E inh inconclusive
COC(=O)c1ccc(-c2ccc(/C=N/NC(=O)Cc3nnc(N)s3)o2)cc1	JMJD2E inh inconclusive, Tau fibril ThT 7.9µM (no result: PNC assembly inh)
Cn1/c(=N/N=C/c2ccc([N+](=O)[O-])cc2)sc2ccccc21	Tau fibril ThT inconclusive
CCN(CC)c1ccc2cc(/C(N)=N/NC(=O)c3cccs3)c(=O)oc2c1	Tau fibril ThT 0.79µM (no result: PNC assembly inh)

Source: PubChem BioAssay
